Molecules are shown by their SMILES. The campaign covered roughly 1,300 compounds. Fewer than 10 were called active. These entries were drawn from the full list. A number with no mark means an inactive call. How the calls were made is not given here.

Our source for the inhibition values is PubChem BioAssay AID1856 (The Scripps Research Institute Molecular Screening Center, 2009).

The subject of this assay is metallo-beta-lactamase IMP-1 (Pseudomonas aeruginosa). As to the kind of experiment: IMP-1 metallo-beta-lactamase inhibitors, confirmation, selectivity assay for selective VIM-2 inhibitor project, biochemical, epi-absorbance readout, triplicate (AID 1856).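 Further: 0% = enzyme with vehicle and 100% = vehicle without enzyme.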 As to conditions: purified IMP-1, nitrocefin hydrolysis, epi-absorbance fluorescence; at 5.6 µM; hits give high values.
As a reminder, the inhibition is the drop in the measured response relative to a control, in per cent. For the compound `C=CCn1c(-c2ccccc2OCC)n[nH]c1=S`, the inhibition is -2.2%.
In the case of `Cc1cc(NCc2ccco2)n2c(nc3ccccc32)c1C#N`, the inhibition was -3.37%.
With `O=C(COc1cc2oc(=O)c3c(c2cc1Cl)CCC3)NCCCN1CCOCC1` the figure was -1.87%.
As to `CCN(CC)c1ccc2cc(C(N)=O)/c(=N\NC(=O)c3ccncc3)oc2c1`, the inhibition was -2.41%.
With `Cc1cccn2c(=O)c(C=O)c(Nc3ccc(S(N)(=O)=O)cc3)nc12` the figure was -3.66%; with `COc1nc(N=C(N)N)nc2c(C)cccc12`, -3.85%; with `COc1cc(NC(=O)C2=C(C)OCCS2)c(Cl)cc1C(=O)NCCN1CCN(C)CC1`, -2.62%.
The result for `CCN1CCN(CCNC(=O)c2ccc3c(c2)NC(=O)/C(=C\c2ccc(OC)c(OC)c2)S3)CC1` reads -3.87%.
Regarding `Cn1c(-c2sccc2OCc2cccc(C(F)(F)F)c2)n[nH]c1=S`, the inhibition is -2.3%.
The result for `CCOC(=O)N1CCN(C(=O)C2CCN(c3ncnc4c3sc3cccc(F)c34)CC2)CC1` reads -2.28%; that for `Cc1cc(-c2ccc(/C=N/n3cnnc3)o2)c([N+](=O)[O-])cc1C`, -2.82%.
For the compound `CNC(=O)c1ccsc1NC(=O)c1ccc(S(=O)(=O)N2CCOCC2)cc1`, the inhibition is -2.75%.
With `Cc1cc(C)c2nc3nc(C)cc(C)c3c(N)c2c1` the figure was -3.37%.
With `COc1ccc(-c2nn3c(-c4ccccc4)nnc3s2)cc1OC` the figure was -2.66%; with `CCc1cc(=O)oc2cc(C)cc(OCC(=O)N3CCC[C@@H]3C(=O)O)c12`, -3.22%; with `NC(=O)C1CCN(C(=O)COc2ccc3c4c(c(=O)oc3c2)CCC4)CC1`, -2.5%.
With `COc1cc(/C=N/Nc2nn3cnnc3c3ccccc23)cc(OC)c1OC` the figure was -2.07%; with `Cc1cc([N+](=O)[O-])c(-c2ccc(/C=N/n3cnnc3)o2)cc1Cl`, -2.7%.
Turning to `COc1ccc(Nc2cc(C)nc(-n3nc(C)cc3C)n2)cc1`, the inhibition was -4.36%.
With `COc1cc(-c2nn3c(-c4cccc(C)c4)nnc3s2)cc(OC)c1OC` the figure was -3.37%.
The result for `CCN1CCCC1CNC(=O)c1cc2c(=O)n(C)c3ccccc3c2n1C` (configuration not stated) reads -1.43%; that for `COC(=O)c1c(NC(=O)c2ccc(S(=O)(=O)N3CCOCC3)cc2)sc2c1CCN(C(C)C)C2`, -3.07%.
The result for `Cc1nc2ccccc2c2oc(C(=O)NCCCN3CCC(C)CC3)cc12` reads -2.57%; that for `O=C(NCCCN1CCOCC1)c1cnn2c(-c3ccccc3)cc(-c3ccccc3)nc12`, -1.31%; that for `CCOc1cc(/C=C2\SC(N3CCCC(C)C3)=NC2=O)ccc1O` (configuration not stated), -1.58%.
For `CN1CCN(c2ccc(NC(=O)c3ccc4c(c3)[nH]c(=O)n4Cc3ccc(F)cc3)cc2)CC1`, the inhibition is -2.45%.
With `Nc1cccc2c1C(=O)N(Cc1nnc(-c3ccccc3Br)o1)C2=O` the figure was -1.84%; with `O=C(NC(=S)Nc1ccccc1C(=O)O)c1ccc(-c2ccc(Br)cc2)o1`, -2.92%; with `Cn1c2ccccc2c(=O)c2c(O)cccc21`, 1.94%.
With `O=c1[nH]c(-c2ccccc2)c(-c2ccccc2)[nH]1` the figure was -1.69%; with `COc1ccc(/C=N/N(C)C2=NS(=O)(=O)c3ccccc32)cc1OC`, -2.33%; with `CCOc1cc(/C=C2\SC(N3CCCCC3)=NC2=O)ccc1O`, -4.28%.
With `CCN1CCN(C(=O)Cn2nc(C)n3c(cc4c(OC)cccc43)c2=O)CC1` the figure was -3.39%; with `Clc1cc(-c2ccc(/C=N/n3cnnc3)o2)ccc1Br`, -2.66%.
Regarding `Nc1nnc2c(C(F)(F)F)nc3ccccc3n12`, the inhibition was -2.31%.
The result for `Cc1ccc(Cl)cc1-c1ccc(/C=N/n2cnnc2)o1` reads -3.92%; that for `COc1ccc(CCn2c(=N)c(C(=O)NCC3CCCO3)cc3c(=O)n4cccc(C)c4nc32)cc1OC` (configuration not stated), -3.13%; that for `COC(=O)c1ccc(-c2noc(CN(Cc3ccccn3)CC3CCCO3)n2)cc1` (configuration not stated), -4.37%.
The result for `CCOCCCNc1c(CC)c(C)c(C#N)c2nc3ccccc3n12` reads -2.98%; that for `O=C1Nc2cc(C(=O)N3CCC(N4CCCCC4)CC3)ccc2S/C1=C\c1ccccc1`, -4.01%.
With `CCC1CCCCN1CCCNC(=O)c1cc2c(Cl)nc3ccccc3c2s1` (configuration not stated) the figure was -2%; with `Cc1ccc2nc(C)c3c(c2c1)N(c1ccccc1)CC3`, -3.39%; with `Fc1ccc(-c2ccc(CNCc3ccccn3)o2)cc1Cl`, -3.51%.
On to `CC(NS(=O)(=O)c1ccccc1)c1n[nH]c(=S)n1-c1ccccc1` (configuration not stated), for which the inhibition is -3.01%.
Take `Cn1c(=O)c2c(nc(N3CCOCC3)n2CCNC2=NCCC2)n(C)c1=O`: the inhibition was -2.77%.
The result for `CCN(CC)CCOc1ccc2c(c1)C(=NNC(=O)c1ccccn1)c1cc(OCCN(CC)CC)ccc1-2` reads -6.88%.
The result for `CC(=O)c1ccc(-c2ccc(Cn3c(C)nc4cc(N)c(C)nc43)cc2)cc1` reads -2.57%; that for `CCCc1ccc(OCCNC(=O)c2ccco2)cc1`, -3.83%.
With `CN(C)CCNc1ccc(-c2n[nH]c(=O)c3ccccc23)cc1[N+](=O)[O-]` the figure was -3.19%.
Turning to `COc1ccc(Cc2nnc(NS(=O)(=O)Cc3ccccc3)s2)cc1`, the inhibition was -2.35%.
The result for `CC(C)(C)CC(=O)Nc1nnc(SCC(=O)NCc2cccs2)s1` reads -4.47%; that for `CC1CCCC(C)N1CCCNC(=O)c1cc2c(=O)n(C)c3ccccc3c2n1C` (configuration not stated), -3.58%.
